Test results as given in PubChem BioAssay AID777 (Sanford-Burnham Center for Chemical Genomics, 2007).
The whole screen tested about 96,000 compounds, of which about 19,000 (20%) were called active. The list is a sample of the results. A number with no mark means an inactive call.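 Rule for the calls: active = blocking of liver enzyme CYP2C9 beyond about 50% at 5 µM (limit read from the data); inactive = the rest.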

These compounds were tested against Cytochrome P450 2C9 (Homo sapiens) (UniProt P11712) (assay: blockers of cytochrome P450 2C9 activity – biochemical, luminescence, ADME assay, primary screen (AID 777)). Conditions: CYP2C9 Supersomes, luciferin-H conversion, at 5 µM, active compounds read high.
Sequence of Cytochrome P450 2C9 (Homo sapiens) (P11712 whole entry, looked up): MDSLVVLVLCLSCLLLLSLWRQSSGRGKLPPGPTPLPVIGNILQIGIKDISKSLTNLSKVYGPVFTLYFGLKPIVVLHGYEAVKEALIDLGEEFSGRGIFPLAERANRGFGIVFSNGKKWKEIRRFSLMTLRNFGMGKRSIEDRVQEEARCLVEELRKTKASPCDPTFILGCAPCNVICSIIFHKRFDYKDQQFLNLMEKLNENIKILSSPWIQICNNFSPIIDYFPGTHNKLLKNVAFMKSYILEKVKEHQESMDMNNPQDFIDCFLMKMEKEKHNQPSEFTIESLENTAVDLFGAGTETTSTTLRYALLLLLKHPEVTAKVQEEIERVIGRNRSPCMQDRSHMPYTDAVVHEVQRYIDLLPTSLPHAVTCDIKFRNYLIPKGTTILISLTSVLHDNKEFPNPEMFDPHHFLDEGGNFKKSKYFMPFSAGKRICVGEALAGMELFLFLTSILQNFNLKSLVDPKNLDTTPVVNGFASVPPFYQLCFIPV

| SMILES | inhibition |
| --- | --- |
| O=C1c2ccccc2C(O)N1Cc1ccccc1Cl (stereo not given) | -6.9% |
| CCCSc1nc2c(c(=O)[nH]c(=O)n2C)n1CCc1ccccc1 | 14.6% |
| COc1ccc2c(c1)cc1n2CCN=C1NN | 42.7% |
| Cn1nc(C(F)(F)F)c2cc(NC(=O)OCC(C)(C)C)sc21 | -4.4% |
| Cc1c(C(=O)Nc2ccccc2Cl)oc2ccc(S(=O)(=O)N3CCC4(CC3)OCCO4)cc12 | 31.2% |
| COCCCNC(=O)CN1CCN(Cc2ccccc2Cl)C1=O | -16.9% |
| Cc1ccc(-c2csc(NC(=O)c3cccs3)n2)cc1 | 3.3% |
| O=C(Nc1nnc(-c2ccc(Cl)cc2)o1)c1ccccc1Br | 26% |
| CCOC(=O)c1c(NC(C)=O)sc2c(O)c(Br)ccc12 | 55% (active) |
| Cc1cc(NC(=O)c2cc(-c3cccs3)on2)nn1Cc1ccc(Cl)cc1 | -17.2% |
| O=C1CCc2cc(S(=O)(=O)N3CCC(C(=O)NCc4ccccc4Cl)CC3)ccc2N1 | 24.7% |
| COc1ccc(N(CC(=O)N/N=C/c2cccs2)S(=O)(=O)c2ccc(OC)c(OC)c2)cc1 | 44.2% |
| COC(=O)c1ccc(NC(=O)CSc2nnc(-c3ccncc3)n2C)cc1 | 57.2% (active) |
| S=C1SCN(CCN2CCOCC2)CN1Cc1ccccc1 | 22.3% |
| CCC(C)OC(=O)C(C)Oc1ccc(-c2ccccc2)cc1 (stereo not given) | 79.9% (active) |
| CCOc1c(OC)cc(C2C(C#N)=C(N)Oc3n[nH]c(-c4ccncc4)c32)cc1OC (stereo not given) | 20.1% |
| Cn1c(=O)c2c(nc(OCc3cccnc3)n2Cc2ccccc2)n(C)c1=O | 52.4% (active) |
| O=C(NCc1ccccn1)c1ccc2nc(-c3ccco3)c(-c3ccco3)nc2c1 | 67.3% (active) |
| COc1ccc(N2C(=O)CN=C2Nc2cccc(C)c2C)cc1OC | 10.9% |
| c1ccc(CCc2nc(-c3ccncc3)no2)cc1 | 93% (active) |

| SMILES | inhibition |
| --- | --- |
| COCn1c(COc2ccccc2)nc2ccccc21 | 43.7% |
| O=C(c1ccccc1)c1cc(-c2ccccn2)c(N2CCOCC2)s1 | 25% |
| O=C(NCc1ccccn1)c1cc2ccccc2oc1=O | -26% |
| CCN1CCN(CCCCOc2ccccc2F)CC1 | 15.7% |
| COc1ccc(N2CCN(CCNC(=O)c3nnc(Cc4c(F)cccc4Cl)o3)CC2)cc1 | 66.3% (active) |
| COc1ccc(/C=N/Nc2nc3ccccc3o2)cc1OC | -48.5% |
| COc1cc(OC)c(C(=O)NC2CC(C)(C)NC(C)(C)C2)cc1OC | -0.9% |
| COc1ccc(Cl)cc1NC(=O)CN(C)C(=O)CNC(=O)C12CC3CC(CC(C3)C1)C2 | 44.8% |
| CSc1cccc(NC(=O)CSc2ccccc2)c1 | 73.2% (active) |
| COc1ccc(-c2nc3ccccc3n2CCC(C)C)cc1OC | 59.6% (active) |
| C=C(C)COc1ccc(-c2n[nH]c(C)c2-c2ccccc2OC)c(O)c1 | 54.9% (active) |
| C=CCn1c(N)c(C(=O)OCC(C)C)c2nc3ccccc3nc21 | 28.3% |
| CC(C)c1ccc(NC(=O)CCN2C(=O)c3ccc([N+](=O)[O-])cc3C2=O)cc1 | 14.3% |
| CCCCCn1c(SCCC(C)C)nc2c1c(=O)[nH]c(=O)n2C | 10.1% |
| Cc1cc2c(cc1C)NC(c1ccccn1)C1=C(CC(C)(C)CC1=O)N2 (stereo not given) | -11.2% |
| CCOP1(=O)C=C(C(C)(C)C)OC1c1ccc(F)cc1 (stereo not given) | -21.5% |
| Cc1ccc(C(=O)N2CCCCCC2)cc1Br | -23.3% |
| O=C(Cn1cc2c(n1)CCCCC2)NCCN1CCOCC1 | -11.3% |
| COc1ccc(OC)c(Nc2nc(-c3ccc(O)c(O)c3)cs2)c1 | 24.3% |
| COc1ccc(OC)c(/C=N/NC(=O)CSc2nnc(C)n2-c2ccccc2)c1 | 20.2% |

| SMILES | inhibition |
| --- | --- |
| O=C(NCc1ccco1)c1cnn2c(C(F)(F)F)cc(-c3ccco3)nc12 | 17.5% |
| Cc1ccc(-c2csc(-c3c[nH]c4ccccc34)n2)cc1 | 9.8% |
| Cc1cccc(C)c1-n1c(C)cc(/C=C2\C(=O)NN(c3ccccc3)C2=O)c1C | 41.5% |
| Cn1c(=O)[nH]c(=O)c2c1nc(Br)n2CCCCSc1nc2ccccc2o1 | 67.6% (active) |
| CC(=O)NC1(c2cccc(F)c2)CCN(CC(=O)NC(C)C)CC1 | 4.1% |
| CC1Cc2cc(/C(O)=C3\C(=O)C(=O)N(CCN4CCOCC4)C3c3ccccc3F)ccc2O1 (stereo not given) | 0.8% |
| Cc1cccc2c1N(CC(=O)OC(C)C)C(=O)C2=O | 8% |
| COc1cccc(CNc2nc3nc4c(c(=O)n3[nH]2)CCC4)c1 | 15.1% |
| O=C(CC1CCCCC1)Nc1c2c(nn1-c1ccc(F)cc1)CS(=O)(=O)C2 | -6.5% |
| O=S1(=O)C=C(SCCN2CCCC2)c2ccccc21 | 14% |
| Cc1ccccc1Nc1nc(N)nc(CN2CCN(c3ccccn3)CC2)n1 | 23.8% |
| CCCCNC(=O)OC(C)CNC(=O)OC (stereo not given) | -7.6% |
| C/C(=N\NS(=O)(=O)c1ccc(Br)cc1)c1cccs1 | 68% (active) |
| O=C1c2ccccc2C(O)N1Cc1ccccc1 (stereo not given) | -2.8% |
| CC(C)(C)c1nc(NCC2CCCO2)c2nnn(Cc3ccccc3)c2n1 (stereo not given) | 32.7% |
| CCn1c(=O)c(=O)n(CC)c2cc(S(=O)(=O)N3CCc4ccccc43)ccc21 | 96.5% (active) |
| CCOC(=O)CSc1nccc(N(C)C)c1C#N | -35% |
| Cc1nnc(C)n1/N=C/c1ccc(C(C)C)cc1 | 8.3% |
| Cc1cc(C)c2cc(CN(Cc3nnnn3Cc3ccc(F)cc3)C3CCCC3)c(=O)[nH]c2c1 | -7.2% |
| O=c1c2ccccc2oc2nc(C3CCCCC3)n(Cc3ccco3)c(=O)c12 | 20.1% |
